# Measured values reported in ChEMBL document CHEMBL4513216, “Probing the Open Global Health Chemical Diversity Library for Multistage-Active Starting Points for Next-Generation Antimalarials” (ACS Infect Dis, 2020).
# Screen size: about 69,000 compounds; about 8,600 (12%) showed an effect of 50% or more. This excerpt belongs to a sample that is enriched for strong results.
# Test system: Plasmodium berghei
# Assay: Screen against P. berghei liver stage (PbLuc), transformed with Luciferase, at 10uM
# Format: functional, HepG2
# Settings: tested at 10 uM
row,Structure (SMILES),INHIBITION
1,CCN(CC)Cc1cc(=O)n2c(n1)CN(C(=O)c1ccnnc1)CCC2,-20.2%
2,Cc1ccc(NC2CCN(C(=O)Cc3ccc(C)s3)CC2)nn1,27.8%
3,CC[C@@H](C)[C@H](NC(=O)NC1CCS(=O)(=O)C1)C(=O)NCc1ccncc1 (some centres undefined),-41.2%
4,CCc1nc(C2CCCN2CCn2cncn2)no1 (centres undefined),16.7%
5,CCOCC(=O)NCCC(O)c1ccoc1 (centres undefined),31.3%
6,COc1nn(C)c2c1CCCN(C(=O)c1ccccc1F)C2,3.25%
7,O=C(Nc1nnc[nH]1)C(c1cccc(F)c1)N1CCOCC1 (centres undefined),52.6%
8,COc1cccc(CN(Cc2ccco2)Cc2[nH]cnc2C)c1,87.7%
9,COc1cc(C(=O)N(CCC#N)Cc2ccccn2)cc(OC)c1C,7.9%
10,Cc1ccc(CN2CCn3cc(CN4CCN(C)CC4)nc3C2)cc1,72.9%
11,Cc1nc(CN(C)C2CCN(Cc3nc4ccccc4s3)C2)no1 (centres undefined),60%
12,CCc1nnc(CN2CCC(C3CCCCCN3C(C)=O)CC2)o1 (centres undefined),40.6%
13,Cc1cccc(C(=O)N2C[C@@H]3C(CC(=O)N4CCCC4)[C@@H]3C2)n1 (some centres undefined),-2.35%
14,CC(=O)N1CCC2(C1)C(=O)N(CC1CC1)c1ccccc12 (centres undefined),-19.6%
15,O=C(c1cnc(-c2noc3cc(N4CCCC4)ccc23)s1)N1CCCC1,8.31%
16,CN(C)C(=O)CN1CCCCC1c1nc(N)ncc1-c1ccccc1 (centres undefined),19.3%
17,CN(C)c1ncccc1CNc1snc(Cl)c1C#N,49.1%
18,COCCCN1C(=O)CC[C@H]2CN(Cc3cc4ccccc4o3)CC[C@H]21,73.9%
19,CC(=O)N1CC2(CCN(Cc3ccc(Cl)cc3)CC2)Cc2ccccc21,61.5%
20,COc1ccc(-c2nc(CNC3CCc4nc(C)nn4C3)no2)cc1 (centres undefined),56.6%
21,CN1[C@H](Cn2cncn2)C[C@@H]2CN(C3CCOCC3)CC[C@@H]21,34.6%
22,CNc1ncccc1CN1CCN(C)CC(C(N)=O)C1 (centres undefined),33.2%
23,CCN(Cc1ccncc1)Cc1cn(-c2ccccc2)nn1,5.33%

row,Structure (SMILES),INHIBITION
1,CC(C)n1nc2c(cc1=O)CN(CCOc1ccccc1C#N)CC2,12.7%
2,Cc1noc(CCCC(=O)N(CCC(=O)O)Cc2ccc(F)c(F)c2)n1,-13%
3,CCc1nc2c(NCC3COc4ccccc4C3)ncnc2o1 (centres undefined),91.5%
4,O[C@@H]1CC(CNCC2CCCC2)(COc2cccnc2)C[C@@H]1O (some centres undefined),-23.9%
5,Cc1n[nH]c(C)c1NC(=O)NCc1ccccn1,8.59%
6,CCc1nc(CSC2CCCN(c3cnn(C)c3)C2=O)cs1 (centres undefined),29%
7,CCCOCCNc1nc2c(s1)c(C)nn2C,-18.6%
8,CCOCC1CN(CCN2CCCCC2)Cc2cnn(C)c21 (centres undefined),36.9%
9,OCCOCc1nnn2c1CN(c1ncccn1)CCC2,43.8%
10,Fc1cnc(N2CCCn3c(CN4CCOCC4)nnc3C2)nc1,-16.9%
11,CC(=O)N1CC[C@H]2[C@H](C[C@@H](CN3CCCC3)N2c2nccs2)C1,0.71%
12,CC(=O)N1[C@H](Cn2cncn2)C[C@@H]2CN(Cc3ccccn3)CC[C@@H]21,34.1%
13,CC(C)c1noc(-c2ccc(NCCCN3CCCC(O)C3)nc2)n1 (centres undefined),53%
14,CC(C)N(Cc1ccccc1)Cc1nnsc1Cl,-37.8%
15,O=C(c1c[nH]c(=O)[nH]1)N1CCCC2(CCC(=O)N(C3CCCC3)C2)C1 (centres undefined),37.7%
16,Cn1ccc(C2CCCCN2C(=O)c2cccc(-n3cccn3)c2)n1 (centres undefined),56.1%
17,Cc1nc(NCC(O)CN2CCCCCC2)c2c(C)noc2n1 (centres undefined),15.7%
18,CN1CCO[C@H]2CN(S(=O)(=O)c3ccc(C#N)cc3)C[C@H]21,5.63%
19,CC(C)n1cnnc1CN(C)C(=O)c1ccccc1N1CCOCC1,7.92%
20,Cc1ccc(CC(=O)N2CCN(CC(O)c3ccccc3)CC2)cn1 (centres undefined),42.7%
21,CCCOCC(=O)NS(=O)(=O)c1ccc2c(c1)OCCO2,18.2%
22,CC(O)CN(C(=O)NC1CCN(CC2CCCCC2)CC1)C(C)C (centres undefined),21.2%
23,CC(C)NC(=O)CCN1CCCC1c1cccc2c1OCCO2 (centres undefined),35.4%

row,Structure (SMILES),INHIBITION
1,Cn1ncc2c(NCCOc3ccc(F)cc3)nc(C3CCCC3)nc21,77.1%
2,CC1CN(C)CCN1Cc1cccc(C(=O)N(C)C)c1 (centres undefined),-32%
3,O=S(=O)(c1cccs1)N1CC[C@H]2[C@H]1CCN2CC1CC1,2.58%
4,Cn1nc(C(=O)N2CCCCCC2)cc1NC(=O)c1ccccc1,26.4%
5,CC(c1cc(F)ccc1F)N(C)Cc1nc2c(cnn2C)c(=O)[nH]1 (centres undefined),16.34%
6,Cc1nc(CN2CCC(c3ccnn3CCO)CC2)oc1C,-12.2%
7,O=C(NS(=O)(=O)c1c(Cl)cccc1Cl)c1cccc2c1OCCO2,12.3%
8,O=C(NCCC1CN(C2CCCC2)CCO1)c1cc(=O)[nH]c(=O)[nH]1 (centres undefined),51.5%
9,O=C(c1ccc(Cn2cc(Br)cn2)cc1)N1CCOCC1,37.7%
10,O=C(Nc1ccccc1)C1CN(CC2CCOCC2)CC12CCOCC2 (centres undefined),-42.9%
11,Cc1ccc(C(=O)NCCCn2cccn2)c(=O)[nH]1,-1.98%
12,Cc1nc(C)n(CC(=O)N2CCCC(c3nc(C)n4c(C)csc34)C2)n1 (centres undefined),8.12%
13,Cc1ccccc1SC1CCN(C(=O)C2CNCC(=O)N2)CC1 (centres undefined),1.37%
14,CC(C)[C@@H]1CN(C(=O)C2(c3ccccc3)CC2)C[C@H]1C(=O)O,50.1%
15,Cc1ccc(=O)n(CC2(O)CCN(Cc3cnc(C)nc3)CC2)n1,15.9%
16,O=C(Cn1cccc1)NCC1CCN(Cc2cc3ccccc3[nH]2)C1 (centres undefined),46.7%
17,CS(=O)(=O)N1CCCC(Cc2cncc(-c3ccccc3C(=O)O)n2)C1 (centres undefined),-1.85%
18,Cc1ccc(Cl)cc1NC(=O)C1CSc2ncc(C)c(=O)n2C1 (centres undefined),-34.5%
19,Cc1cc(CNc2cc(Cl)ccc2C)no1,-4.4%
20,Cc1n[nH]c2nc(-c3cc(Br)ccc3O)cc(C(=O)O)c12,4.82%
21,Cc1cnn(CCNc2ncnc3c2CCN(CC2CCOC2)CC3)c1 (centres undefined),60%
22,COc1ccccc1CN1CCCC(Cc2nccnc2N)C1 (centres undefined),21.1%
23,CN(C)c1cc(CNC(=O)C2COc3ccccc3O2)ccn1 (centres undefined),2.45%
